Pf growth 48h – inhibits P. falciparum growth in the first generation, 48 h. actives 5.9% (n = 310,000). AID 504832. Potency, µM (highest dose often 28.7 µM), most hits filed as inhibitors. P. falciparum luciferase growth in erythrocytes, 48 h
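Compounds are pin-transferred into medium, infected erythrocytes (2% hematocrit, 0.1% parasitemia final) are added, and plates sit one parasite generation at 37 C in 5% CO2. Detection reagent is then added and luminescence measured.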
HCMV inh – blocks human cytomegalovirus replication. actives 4.5% (n = 410,000). HFF cells, HCMV-luciferase reporter, 72 h; hits give low values. activity change, negative = inhibition, % at 57.5 µM; in the data active = activity change below about -60%; inconclusive = no clear call, values can overlap the other calls; inactive = above about -39%
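Screen run at 2 compound doses on HFFs infected with reporter HCMV, MOI 1 PFU/cell. Luciferase activity from cell lysates at 72 h post infection gave inhibition relative to buffer-only and Salinomycin wells.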
Lassa entry inh – Lassa virus entry inhibition | Lassa virus pseudotype entry inhibition, cell reporter | Potency, µM (titrated, usually from 37.9 µM), most hits filed as inhibitors | actives 1.2% (n = 300,000); calls by dose curve; tested in HEK293 cells; also: nearly all actives have a fitted effect of over 50% in size
HCV inh – inhibitors of hepatitis C virus infection; actives 3.4% (n = 340,000); Huh7.5.1 HCVcc-Cre infection, luciferase reporter, 44 h; AID 651820; Potency, µM (titrated, usually from 41.8 µM), hits mostly inhibitors
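A cell-based infection assay in which seeded cells (1,000 per well) receive test compound after 4 h, are inoculated with HCVcc-Cre at approximately 0.5 moi, and are incubated 44 h before luminescence detection.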
MARV entry inh – blocks Marburg virus binding to or entry into cells. AID 540276. Marburg virus pseudotyped entry inhibition, cell reporter. Potency, µM (series often up to 37.8 µM), usual class: inhibitors. actives 1.8% (n = 300,000); calls by dose curve; tested in HEK293 cells
Pf growth 96h – P. falciparum growth inhibition at 96 hours; P. falciparum luciferase reporter growth, 96 h; Potency, µM (highest dose often 28.7 µM), usual class: inhibitors; actives 6.9% (n = 320,000); AID 504834
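Plates of compound plus infected erythrocytes (2% hematocrit, 0.05% parasitemia final) incubate 96 hours, 37 C, 5% CO2. Detection reagent added; reduced luminescence from the parasites' luciferase reporter flags inhibition.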
Hits are given with their value; 0 = inactive; ? = inconclusive; - = not tested or not shown. The list is not random: actives were taken first. Their share in the collection is about 14%. Unless noted, calls follow the shape of the dose curve; as a rule, active = well fitted inhibition curve with a large enough effect; inconclusive = small, poorly fitted or top-dose-only effect, or another doubt; inactive = no such curve, though single readings can be large or run the other way.

SMILES | Pf growth 48h | HCMV inh | Lassa entry inh | HCV inh | MARV entry inh | Pf growth 96h
Cc1cc(OCc2cc(C(=O)N(C)C3CCOC3)no2)cc(C)c1Cl (stereo not drawn) | 0 | 0 | ? | 0 | ? | 0
COc1ccccc1C(CNC(=O)C(C)(C)Oc1ccc(Cl)cc1)N1CCCC1 (stereo not drawn) | 13.1µM | 0 | ? | ? | ? | ?
COc1ccc(CCNC(=O)C(=O)NCC2CCCN2S(=O)(=O)c2ccccc2)cc1 (stereo not drawn) | 0 | 0 | ? | ? | ? | 12µM
COc1ccc(Br)cc1CNC(=O)c1cnc2sc(N3CCC(C)CC3)nn2c1=O | - | 0 | ? | - | - | -
CCCN1C(=O)c2ccccc2NC1c1ccc(O)c(OCC)c1 (stereo not drawn) | ? | 0 | - | 0 | - | 0
CCc1cccc(CC)c1NC(=S)NCCc1c(C)[nH]c2ccc(C)cc12 | ? | -92.9 | ? | 22.4µM | ? | 10.4µM
O=[N+]([O-])c1ccc2c(c1)C(=NO)c1cc(F)ccc1-2 | - | -95 | 0 | ? | 0 | -
CCN(CC)C(=O)C1=C(C)N(CCC2=CCCCC2)C(=O)C(CC(=O)NCCN2CCOCC2)C1 (stereo not drawn) | - | 0 | - | - | - | -
CC1CCCCN1C(=O)c1ccc2c(c1)N(Cc1cccc(Cl)c1)C(=O)c1ccccc1S2=O (stereo not drawn) | - | -68 | 0 | - | - | -
Cc1ccc(OCC(=O)N/N=C/c2ccccc2)c([N+](=O)[O-])c1 | 0 | ? | 0 | 0 | 0 | 0
COc1ccc(OC)c(NC(=O)c2cc(-c3cc(Cl)ccc3O)n[nH]2)c1 | 1.7µM | ? | ? | 7.1µM | ? | 8.3µM
COc1ccc(CN(C)Cc2nc(Cc3cccc(F)c3)no2)c2cccnc12 | ? | -82 | ? | 10µM | ? | ?
COc1cc(C(=O)Nc2ccc(NC(=O)c3cccc(Cl)c3)nc2)cc(OC)c1OC | 2.6µM | 0 | ? | 4µM | ? | 0
CN1C(=O)[C@@]2(O[C@H]3[C@H]4C=C[C@@H]([C@H]5C(=O)N(Cc6ccccc6)C(=O)[C@@H]45)N3C3=C2C(=O)CC3)c2ccccc21 | - | 0 | - | - | - | -
CCC(=O)N1CCc2cc(S(=O)(=O)CCC(=O)Nc3ccc(Cl)c(C(F)(F)F)c3)ccc21 | - | -91.2 | 0 | - | 0 | -
COc1ccccc1CCNC(=O)C(=O)NCC1CCCN1S(=O)(=O)c1ccccc1 (stereo not drawn) | ? | 0 | ? | ? | ? | 15µM
N=c1ccn(Cc2cccc(Cl)c2)cc1 | 2.6µM | -71 | ? | 2.5µM | ? | ?
CCN(CC(=O)Nc1ccc(S(=O)(=O)N2CCOCC2)cc1)Cc1ccccc1 | ? | 0 | 0 | ? | 0 | ?
CCN(CC)S(=O)(=O)c1cc(NC(=O)C(C)N(C)CC(=O)Nc2c(C)cccc2C)ccc1C (stereo not drawn) | 12µM | 0 | ? | ? | ? | 12µM
O=C(C[C@H]1C[C@H](C(=O)N2CCOCC2)[C@@]2(CCC3CCCC3)c3[nH]c4cc(-c5ccco5)ccc4c3CCN2C1=O)NCc1ccco1 | - | 0 | - | 0 | 0 | -
CC1(c2ccccc2)CC(c2ccccc2)=Nc2nonc2N1 (stereo not drawn) | 1.5µM | 0 | 0 | 0 | 0 | ?
Nc1nonc1-n1nnc(C(=O)N/N=C/c2c(F)cccc2Cl)c1-c1ccc2c(c1)OCO2 | 13µM | 0 | - | 0 | - | 6.6µM
CCc1nc2c(OCc3ccccc3)cccn2c1N(C)C(=O)C(C)C | - | 0 | - | - | - | -
S=c1[nH]nc(-c2ccccc2)n1Cc1ccccc1 | 0 | 0 | 0 | 0 | 0 | 0.415µM
CC1CN(S(=O)(=O)c2cccc(C(=O)Nc3cc(Cl)ccc3N3CCOCC3)c2)CC(C)O1 (stereo not drawn) | 9.28µM | ? | - | ? | - | 9.28µM
SMILES | Pf growth 48h | HCMV inh | Lassa entry inh | HCV inh | MARV entry inh | Pf growth 96h
N#Cc1cc(C(=O)c2cc(F)ccc2O)cn(Cc2ccccc2)c1=O | ? | 0 | ? | ? | ? | ?
O=C(NNC(=O)c1ccccc1-n1cccc1)c1ccc(Cl)nc1 | 0 | 0 | - | 0 | - | 0
CC1(C)CC(=O)C(CS(=O)(=O)c2ccccc2)=C(Cl)C1 | 0 | -68 | - | 0 | - | 0
Cc1ccc(NC(=O)CSCC(=O)OC(C)C(=O)Nc2ccccc2C)cc1 (stereo not drawn) | 0 | 0 | 0 | 0 | 0 | 0
COc1ccc(NC(=O)CCS(=O)(=O)c2ccc3c(c2)CCCN3C(C)=O)cc1Cl | - | 0 | 0 | 0 | 0 | 0
Nc1nonc1-n1nnc(C(=O)N/N=C/c2ccccc2Cl)c1-c1ccccc1 | 0 | 0 | 0 | 0 | 0 | 0
C=CCn1c2[n+](c3ccccc3c1=O)CCCCC2 | 0 | 0 | - | 0 | - | 0
Cc1cc(C2=NNC(=Nc3ccccc3)SC2)c(C)n1C | 0 | 0 | - | ? | - | 0
CC(=O)Oc1ccc(N(C(C)=O)S(=O)(=O)c2ccc3ccccc3c2)cc1 | 0 | -70.9 | - | ? | - | 0
O=C(/C=C/c1ccc(F)cc1)NC(=S)Nc1ccccc1 | 0 | 0 | 0 | 0 | 0 | 0
CC1CCN(CCCNC(=O)c2cc3c(s2)-c2ccccc2OC3)CC1 | 0 | 0 | - | ? | - | 0
COc1cc(C(C(=O)NCc2ccccc2)N(Cc2ccco2)C(=O)c2cnccn2)cc(OC)c1OC (stereo not drawn) | 9.28µM | 0 | - | 0 | - | 0
COc1ccc2nc(N=Nc3ccc(O)c4ccccc34)sc2c1 | ? | -76 | ? | ? | ? | 0
COc1ccc(CNC(=S)NCc2ccc(F)cc2)cc1OC | ? | -63 | 0 | ? | 0 | 0
COc1ccc(C2CN=NC23CCCc2ccccc2C3=O)cc1 (stereo not drawn) | 3.7µM | 0 | 0 | ? | 0 | 2.6µM
Cc1ccccc1NC(=O)Cc1nc(COC(=O)c2ccc(S(C)(=O)=O)c([N+](=O)[O-])c2)cs1 | ? | - | - | 10µM | - | ?
Cc1ccc(/C(N)=N/OC(=O)C23CC4CC(CC(C4)C2)C3)cc1 | 0 | 0 | 0 | 0 | 0 | ?
CCC(CC)C(=O)NC1CC(=O)N(c2ccc3c(c2)OCCO3)C1 (stereo not drawn) | - | 0 | 0 | - | - | -
CC(=O)c1ccccc1-c1csc2ncnc(Sc3nnnn3C)c12 | 11.7µM | ? | - | - | - | 4.15µM
COCCCN1C(=O)C(CC(=O)NCCCCc2ccccc2)CC(C(=O)N(C(C)C)C(C)C)=C1C (stereo not drawn) | - | 0 | - | - | - | -
O=[N+]([O-])c1ccc(Nc2c3ccccc3nc3ccccc23)cc1 | ? | -90.1 | 0 | 0 | ? | 0
COc1ccccc1Nc1nc(-c2c(C)nc3ncccn23)cs1 | ? | 0 | ? | 11.2µM | ? | 0
COCCCn1cc(C(=O)c2ccccc2OCC(=O)Nc2cccc(F)c2)cc(C#N)c1=O | ? | 0 | 0 | 0 | 0 | ?
Cc1c(NC(=O)C(C)(C)Oc2ccc(Cl)cc2)cccc1-c1nc2ncccc2o1 | - | 0 | ? | - | ? | -
COc1ccc(S(=O)(=O)N2CCCCC2c2cc(C(=O)Nc3ccccc3)no2)cc1 (stereo not drawn) | - | 0 | - | - | - | -
COC(CN(C(=O)CCl)C(C(=O)NC1CCCCC1)c1ccccc1C)OC (stereo not drawn) | 15µM | -97 | ? | 10µM | ? | ?
C[C@@H]1CN([C@@H](C)CO)C(=O)CCCn2nncc2CO[C@H]1CN(C)S(=O)(=O)c1ccc(F)cc1 | - | 0 | - | - | - | -
O=C(NC1CCCCCC1)C1c2ccccc2C(=O)N1Cc1ccc(F)cc1 (stereo not drawn) | - | 0 | ? | - | 0 | -
O=C(CSCc1ccc(Cl)cc1)Nc1ccc2c(c1)OCO2 | 0 | 0 | 0 | 0 | 0 | 11.7µM
CCCN1C(=O)/C(=C/c2ccc(C)o2)SC1=Nc1ccc(OCC)cc1 | ? | 0 | 0 | 0 | 0 | 0

High-throughput results deposited in PubChem by National Center for Advancing Translational Sciences (NCATS).
